Assay results from ChEMBL document CHEMBL3988442, “University of Dundee, Small-Polar-MMV Screening Library” (2021).
About 13,000 (27%) of roughly 48,000 compounds showed an effect of 50% or more. The list shows a part of the results.

The compounds below were run on Wolbachia pipientis (assay: Anti-Wolbachia Cell-Based Screen). Settings: 5 µM.
Type: functional
Design: scale not given: in the data most compounds retested in dose-response had high values

Row | Compound | Percent Effect
1 | Cc1cnc(N2C[C@@H]3[C@@H](C(=O)NC(C)C)CCS(=O)(=O)[C@@H]3C2)nc1 | -24.89%
2 | Cc1ncccc1NC(=O)[C@@H]1CCO[C@@H]2CCN(c3ccncn3)C[C@H]21 | 113.9%
3 | COc1cccc(OC2CN(C(=O)CCn3cnc4ccccc43)C2)c1 | -24.05%
4 | CN(C)CCN(Cc1cccnc1)C(=O)c1ccn(-c2ccccc2)n1 | 1.059%
5 | Cc1cc(-c2nccs2)nc(C2CCN(Cc3ccc(F)cc3)CC2)n1.Cl | 104.7%
6 | OCCN(Cc1nc(-c2ccc3c(c2)OCO3)no1)CC1CC1 | -12.91%
7 | O=C(c1cc(COc2ccc3c(c2)OCO3)[nH]n1)N1CCCO1 | -2.662%
8 | O=C(CN1CC(n2cccn2)C1)NCCCc1ccccc1 | -6.652%
9 | Cc1csc2ncc(-c3ccnc(N4CCCC[C@@H]4CO)n3)c(=O)n12 | 6.094%
10 | CCn1ccnc1CN1CCC(Oc2ccccc2F)(C(=O)O)CC1 | -0.1414%
11 | CNC(=O)C(C)(C)CNC(=O)Nc1ccncc1C | -8.722%
12 | CC(=O)c1ccc(C(=O)N2CCCCC2c2nc[nH]n2)cc1 (stereo unspecified) | -8.755%
13 | Cc1cc(-c2ccccc2)nc(C2CCCN2S(C)(=O)=O)n1 (stereo unspecified) | 91.07%
14 | COCC1CN(S(=O)(=O)Cc2ccc(C)cc2)Cc2c1cnn2C.O=C(O)C(F)(F)F (stereo unspecified) | -11.46%
15 | COCCN1CCc2c(CNC(=O)c3nccn3C)cncc2C1.Cl.Cl.Cl | -25.03%
16 | CCC(C)NC(=O)CS(=O)(=O)Cc1ccccc1Cl (stereo unspecified) | -0.4939%
17 | COCc1nc2ncc3c(=O)n(-c4cccc(OC)c4)ccc3n2n1 | 97.73%
18 | OC1CN(Cc2cccc(N3CCOCC3)c2)Cc2ccccc21 (stereo unspecified) | -36.91%
19 | Cn1c2c(c(=O)n1C)CN(C(=O)c1cccc(F)c1)CCC2 | 83.47%
20 | O=C(NCCCO)Nc1ccccc1 | -6.748%
21 | CCCn1cnnc1CN(C)C(=O)C1CCC(=O)N(C2CCCC2)C1 (stereo unspecified) | -9.656%
22 | CCCNCc1cn(C)nc1-c1cccnc1.Cl | 13.76%

Row | Compound | Percent Effect
23 | CN1CC(=O)N(c2cccc(F)c2)CC12CCN(Cc1ccncc1)C2.O=C(O)C(F)(F)F.O=C(O)C(F)(F)F (stereo unspecified) | -24.86%
24 | O=C(NCC(O)c1ccoc1)Nc1cccs1 (stereo unspecified) | 112.3%
25 | CN(C)c1ccc(CC2CCN(c3cnccn3)CC2)nn1 | 90.64%
26 | Cc1cc(C(=O)N2CCc3ncc(CN4CCCCC4)n3CC2)no1 | -1.928%
27 | CCc1cnc(C)nc1NCc1cnc2c(c1)CCC2 | 83.93%
28 | Fc1cccc(OC2CCN(CCn3cc4ccccc4n3)CC2)c1 | 89.5%
29 | O=C(c1ccc(=O)[nH]c1)N1CCC(Oc2cccc(C(F)(F)F)c2)CC1 | -22.64%
30 | Cc1ccc(CC(=O)N2Cc3nccn3CC(CN(C)C)C2)cc1.O=C(O)C(F)(F)F (stereo unspecified) | 14%
31 | CCOc1ncccc1CNC(=O)N1CCC(n2cncn2)CC1 | 108.5%
32 | CCN1CCN(Cc2coc(-c3cccc(F)c3)n2)CC1 | 3.559%
33 | Cc1ccccc1C(=O)N1C[C@@H]2CCN(c3cccnc3)C[C@@H]2C1.O=C(O)C(F)(F)F | 9.875%
34 | COc1ccc(-c2ccoc2)cc1CNC1CCCC1 | 10.39%
35 | O=C(O)C(F)(F)F.O=C(O)C(F)(F)F.c1cncc(COCc2nnc3n2CCN(Cc2ccco2)C3)c1 | -13.62%
36 | CNC(=O)CN1CCOCC2(CCCN(Cc3ccc(F)cc3)C2)C1.O=C(O)C(F)(F)F.O=C(O)C(F)(F)F (stereo unspecified) | 113%
37 | Cc1nc(CN2CCC(CNC(=O)CCC3CCCC3)CC2)oc1C | -6.137%
38 | O=C(NC1CC(=O)N(C2Cc3ccccc3C2)C1)c1ccoc1 (stereo unspecified) | -3.995%
39 | COCCO[C@H]1CCN(Cc2ccsc2)[C@H]1Cc1cccnc1.O=C(O)C(F)(F)F.O=C(O)C(F)(F)F | 103.2%
40 | COc1ccc(CCC(=O)N2CCCC2Cn2cc(C)cn2)cc1F (stereo unspecified) | -0.1438%
41 | O=C(O)C(F)(F)F.O=C1N(c2ccsc2)CCC12CCCN(CC1CC1)C2 (stereo unspecified) | 0.74%
42 | CS(=O)(=O)NCCC(=O)Nc1ccccc1N1CCc2ccccc21 | 4.986%
43 | CCc1noc(CS(=O)(=O)CC(=O)N2c3ccccc3CC2C)n1 (stereo unspecified) | 1.089%
44 | O=C([C@@H]1CCO[C@@H]2CCN(Cc3cccnc3)C[C@H]21)N1CCCCO1 | 13.27%

Row | Compound | Percent Effect
45 | CN(C)c1ccc2c(c1)CN(C(=O)c1ccnnc1)C2c1cnco1 (stereo unspecified) | -12.4%
46 | O=S1(=O)C[C@@H]2[C@H](C1)N(S(=O)(=O)N1CCCC1)CCN2Cc1ccccc1 | -24.95%
47 | CCN1CCNC(=O)C12CCN(S(=O)(=O)c1ccccc1)CC2 | -28.29%
48 | CCC(=O)N1CC[C@@H](c2ccc3ccccc3c2)[C@H](O)C1 | -8.5%
49 | CCN(Cc1ccc(C#N)cc1F)C(=O)CN(C)CC(N)=O | -8.702%
50 | CCc1nc(C)c([C@H]2CN(C)C[C@@H]2C(=O)Nc2ccc3[nH]ncc3c2)[nH]1 | 2.29%
51 | CS(=O)(=O)NCCNC(=O)NC1(c2ccc(Cl)cc2)CCC1 | -10.79%
52 | CCC(CC)(CNC(C)=O)NC(C)c1ccccc1 (stereo unspecified) | 1.082%
53 | O=C(Cc1ccc2c(c1)CCO2)N1CCCC(n2cccn2)C1 (stereo unspecified) | -1.485%
54 | CCOc1ncccc1C(=O)N(C)Cc1ncc(C)c(OC)c1C | -9.581%
55 | Cc1nc(-c2ccc(Cl)s2)sc1C(=O)O | 9.091%
56 | O=C(N[C@]12CC1CN(C(=O)c1ccco1)C2)c1cccc(F)c1 (stereo partly specified) | -50.8%
57 | COc1ncccc1CNC(=O)c1csc(Br)c1 | -3.895%
58 | CN(Cc1ccc(F)c(F)c1)C(=O)CCc1nc(-c2nnc[nH]2)no1 | -9.092%
59 | CN1CCOC(CNCc2csc(C3CCCC3)n2)C1 (stereo unspecified) | 96.75%
60 | O=C(c1ccnc(N2CCOC(C(F)(F)F)C2)c1)N1CCCC1 (stereo unspecified) | 104.2%
61 | Cc1occc1C(=O)Nc1cc(N2CCNC2=O)ccc1Cl | -16.86%
62 | CC1=Nc2c(c(O)nn2C2CCOCC2)C(c2cccnc2)S1 (stereo unspecified) | 111.6%
63 | O=C(c1cccnc1)N1Cc2[nH]nc(COCCO)c2C1 | -11.56%
64 | Cc1ccc(NC(=O)N2C[C@H]3CC[C@@H]2CN(Cc2cscn2)C3)cc1 | 4.002%
65 | Cc1ccc(N2CCCN(C(=O)CCC3CCCO3)CC2)nn1 (stereo unspecified) | 87.48%
66 | CC(NCc1ccc(C(N)=O)cc1)c1ccc(Cl)c(Cl)c1.Cl (stereo unspecified) | -6.625%
